# Measured values: the supplement of paper PMC8728848
# The sample as a whole holds a higher share of the strongest signals than the screen did.
# Columns and labels:
# Test in all cases: glycan array binding signal (z-score within array); higher = stronger binding
# Settings in all cases: glycan notation: IUPAC condensed, linker removed
# [1] = biological target: Fuc(a1-2)Gal(b1-3)GalNAc(b1-3)Gal
# Procedure, shortened: (§1)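 From the Consortium for Functional Glycomics database, 3228 arrays were curated, keeping only those whose protein sequence was available. Binding is given as a within-array Z-score averaged across arrays sharing a protein sequence and across linkers. Negative Z-scores can be read as non-binding.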
# [2] = biological target: Fuc(a1-2)Gal(b1-3)GalNAc(b1-3)Gal(a1-4)Gal(b1-4)Glc
# Procedure, shortened: as §1
# Fuc(a1-2)Gal(b1-3)GlcNAc = biological target: Fuc(a1-2)Gal(b1-3)GlcNAc
# Procedure, shortened: as §1
# [3] = biological target: Fuc(a1-2)[Gal(a1-3)]Gal(b1-3)GalNAc(b1-3)Gal(a1-4)Gal(b1-4)Glc
# Procedure, shortened: as §1
# [4] = biological target: Fuc(a1-2)[Gal(a1-3)]Gal(b1-3)GlcNAc
# Procedure, shortened: as §1
# [5] = biological target: Fuc(a1-2)[GalNAc(a1-3)]Gal(b1-4)GlcNAc(b1-3)Gal(b1-4)GlcNAc(b1-3)Gal(b1-4)GlcNAc
# Procedure, shortened: as §1
# [6] = biological target: Fuc(a1-2)[GalNAc(a1-3)]Gal(b1-4)[Fuc(a1-3)]GlcNAc
# Procedure, shortened: as §1
# [7] = biological target: Fuc(a1-2)[GalNAc(b1-3)]Gal
# Procedure, shortened: as §1
# Fuc(a1-3)GlcNAc = biological target: Fuc(a1-3)GlcNAc
# Procedure, shortened: as §1
# [8] = biological target: Fuc(a1-3)[Gal(b1-4)]GlcNAc(b1-2)Man
# Procedure, shortened: as §1
# Gal(a1-3)Gal(b1-3)GlcNAc = biological target: Gal(a1-3)Gal(b1-3)GlcNAc
# Procedure, shortened: as §1
# [9] = biological target: Gal(a1-3)Gal(b1-3)GlcNAc(b1-2)Man(a1-3)[Gal(a1-3)Gal(b1-3)GlcNAc(b1-2)Man(a1-6)]Man(b1-4)GlcNAc(b1-4)GlcNAc
# Procedure, shortened: as §1
# [10] = biological target: Gal(a1-3)Gal(b1-4)GlcNAc(b1-3)GalNAc
# Procedure, shortened: as §1
# [11] = biological target: Gal(a1-4)Gal(b1-4)GlcNAc(b1-2)Man(a1-3)[Gal(a1-4)Gal(b1-4)GlcNAc(b1-2)Man(a1-6)]Man(b1-4)GlcNAc(b1-4)GlcNAc
# Procedure, shortened: as §1
# Gal(b1-2)Gal = biological target: Gal(b1-2)Gal
# Procedure, shortened: as §1
# Gal(b1-3)Gal(b1-4)GlcNAc = biological target: Gal(b1-3)Gal(b1-4)GlcNAc
# Procedure, shortened: as §1
# [12] = biological target: Gal(b1-3)GalNAc(a1-3)[Fuc(a1-2)]Gal(b1-4)GlcNAc
# Procedure, shortened: as §1
# [13] = biological target: Gal(b1-3)GlcNAc(b1-2)Man(a1-3)[Gal(b1-3)GlcNAc(b1-2)Man(a1-6)]Man(b1-4)GlcNAc(b1-4)[Fuc(a1-6)]GlcNAc
# Procedure, shortened: as §1
# [14] = biological target: Gal(b1-3)GlcNAc(b1-2)[Gal(b1-3)GlcNAc(b1-6)]Man(a1-6)[Gal(b1-3)GlcNAc(b1-2)Man(a1-3)]Man(b1-4)GlcNAc(b1-4)GlcNAc
# Procedure, shortened: as §1
# Gal(b1-4)Gal = biological target: Gal(b1-4)Gal
# Procedure, shortened: as §1
# Gal(b1-4)GlcNAc = biological target: Gal(b1-4)GlcNAc
# Procedure, shortened: as §1
# [15] = biological target: Gal(b1-4)GlcNAc(b1-2)[Gal(b1-4)GlcNAc(b1-4)]Man(a1-3)[Gal(b1-4)GlcNAc(b1-2)[Gal(b1-4)GlcNAc(b1-6)]Man(a1-6)]Man(b1-4)GlcNAc(b1-4)GlcNAc
# Procedure, shortened: as §1
# [16] = biological target: Gal(b1-4)GlcNAc(b1-3)Gal(b1-4)GlcNAc(b1-3)Gal(b1-4)GlcNAc(b1-3)Gal(b1-4)GlcNAc(b1-2)[Gal(b1-4)GlcNAc(b1-3)Gal(b1-4)GlcNAc(b1-3)Gal(b1-4)GlcNAc(b1-3)Gal(b1-4)GlcNAc(b1-6)]Man(a1-6)[Gal(b1-4)GlcNAc(b1-3)Gal(b1-4)GlcNAc(b1-3)Gal(b1-4)GlcNAc(b1-3)Gal(b1-4)GlcNAc(b1-2)Man(a1-3)]Man(b1-4)GlcNAc(b1-4)[Fuc(a1-6)]GlcNAc
# Procedure, shortened: as §1
# [17] = biological target: Gal(b1-4)GlcNAc(b1-3)Gal(b1-4)GlcNAc(b1-3)Gal(b1-4)GlcNAc(b1-3)Gal(b1-4)GlcNAc(b1-3)Gal(b1-4)GlcNAc(b1-2)Man(a1-3)[Gal(b1-4)GlcNAc(b1-3)Gal(b1-4)GlcNAc(b1-3)Gal(b1-4)GlcNAc(b1-3)Gal(b1-4)GlcNAc(b1-3)Gal(b1-4)GlcNAc(b1-2)Man(a1-6)]Man(b1-4)GlcNAc(b1-4)GlcNAc
# Procedure, shortened: as §1
# [18] = biological target: Gal(b1-4)GlcNAc(b1-3)Gal(b1-4)[Fuc(a1-3)]GlcNAc(b1-3)Gal(b1-4)[Fuc(a1-3)]GlcNAc
# Procedure, shortened: as §1
binder,measurement,setting,value
FimA-N1 (Actinomyces oris) (protein) MHHHHHHSSGVDLGTENLYFQSNATETPNYGNIKTDATGSLVIHKHLTGGGKDIGTPTGTAQNADDKGPAVEGVVFTAYPITDINLKDPAGWDTISNLSRTGVPDSACANPAAPTLGAHQFGTPKVSPATTKEGLATITEMPVQAYLVCETTTPGDIVQKAKPFVVTIPHPNTAAGADGQWIYDVNVYPKNEAIDVDKTIQAQK,glycan array binding signal (z-score),[1],2.83
same,glycan array binding signal (z-score),[2],-0.245
same,glycan array binding signal (z-score),Fuc(a1-2)Gal(b1-3)GlcNAc,-0.136
same,glycan array binding signal (z-score),[3],0.011
same,glycan array binding signal (z-score),[4],1.81
same,glycan array binding signal (z-score),[5],-0.23
same,glycan array binding signal (z-score),[6],0.129
same,glycan array binding signal (z-score),[7],1.69
same,glycan array binding signal (z-score),Fuc(a1-3)GlcNAc,-0.336
same,glycan array binding signal (z-score),[8],0.002
same,glycan array binding signal (z-score),Gal(a1-3)Gal(b1-3)GlcNAc,1.89
same,glycan array binding signal (z-score),[9],-0.21
same,glycan array binding signal (z-score),[10],-0.363
same,glycan array binding signal (z-score),[11],0.207
same,glycan array binding signal (z-score),Gal(b1-2)Gal,1.45
same,glycan array binding signal (z-score),Gal(b1-3)Gal(b1-4)GlcNAc,-0.145
same,glycan array binding signal (z-score),[12],-0.448
same,glycan array binding signal (z-score),[13],-0.504
same,glycan array binding signal (z-score),[14],3.13
same,glycan array binding signal (z-score),Gal(b1-4)Gal,-0.308
same,glycan array binding signal (z-score),Gal(b1-4)GlcNAc,-0.171
same,glycan array binding signal (z-score),[15],-0.483
same,glycan array binding signal (z-score),[16],1.54
same,glycan array binding signal (z-score),[17],3.32
same,glycan array binding signal (z-score),[18],-0.434
